From PubChem BioAssay AID1159580 (chemical genetic matrix, 2015)
Where “and” joins values, the source holds several entries; their conditions need not be identical. Equal entries are not always repeated. Among all 5,500 compounds or so, about 2,000 (36%) were called active. About 18% were inconclusive and are not listed. No stated cut-off is given here; in the data, active means normalized growth mostly below about 0.91 (no sharp cut-off); inconclusive means no clear call, values can overlap the other calls; inactive means mostly above about 0.92. The list shows a part of the results.

Assay: chemical genetic growth profiling, strain panel (AID 1159580);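 further: tested at 20 µM; growth read once vehicle control cultures reached saturation at 30 °C; 1 = growth at the plate median or of vehicle wells; lower values mean less growth of the strain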
Details: S. cerevisiae deletion strains, growth OD

Measured: normalized growth

COC(=O)C1=CCCN(C)C1
inactive: locus YAL013W, strain DEP1, hits give low values 1 and 1.01 | locus YAL021C, strain ccr4, hits give low values 1.03 | locus YAL026C, strain drs2, hits give low values 1.02 | locus YAL030W, strain snc1, hits give low values 1 | locus YAL040C, strain CLN3, hits give low values 0.997 | locus YBL061C, strain skt5, hits give low values 1.02 | locus YBR009C, strain hhf1, hits give low values 0.986 | locus YBR021W, strain FUR4, hits give low values 1 | locus YBR023C, strain chs3, hits give low values 1.02 | locus YBR171W, strain sec66, hits give low values 1.02 | locus YBR229C, strain ROT2, hits give low values 0.954 | locus YBR231C, strain swc5, hits give low values 0.999 | locus YBR279W, strain paf1, hits give low values 1.02 | locus YCL011C, strain gbp2, hits give low values 1.01 | locus YCL016C, strain dcc1, hits give low values 1.02 | locus YCL029C, strain bik1, hits give low values 0.983 | locus YCL069W, strain vba3, hits give low values 0.988 | locus YCR088W, strain abp1, hits give low values 1.01 | locus YDL005C, strain med2, hits give low values 0.998 | locus YDL035C, strain GPR1, hits give low values 0.993 | locus YDL040C, strain nat1, hits give low values 0.993 | locus YDL074C, strain BRE1, hits give low values 0.99 | locus YDL101C, strain DUN1, hits give low values 0.976 | locus YDL134C, strain PPH21, hits give low values 0.969 | locus YDL185W, strain tfp1, hits give low values 0.992 | locus YDL192W, strain arf1, hits give low values 0.983 | locus YDR001C, strain nth1, hits give low values 1 | locus YDR069C, strain doa4, hits give low values 0.993 | locus YDR101C, strain arx1, hits give low values 0.989 | locus YDR137W, strain rgp1, hits give low values 1.02 | locus YDR150W, strain NUM1, hits give low values 0.973 and 1.01 | locus YDR159W, strain sac3, hits give low values 0.94 | locus YDR162C, strain NBP2, hits give low values 0.991 | locus YDR195W, strain ref2 0.956 | locus YDR297W, strain sur2, hits give low values 1 | locus YDR318W, strain mcm21, hits give low values 0.99 | locus YDR334W, strain swr1, hits give low values 1 | locus YDR335W, strain msn5, hits give low values 1.02 | locus YDR388W, hits give low values 0.994 | locus YDR392W, strain spt3, hits give low values 0.977 | locus YDR502C, strain sam2, hits give low values 1 | locus YEL003W, strain gim4, hits give low values 0.997 | locus YEL037C, strain rad23, hits give low values 1.02 | locus YEL061C, strain CIN8 (second series), hits give low values 0.988 | locus YEL061C, strain CIN8, hits give low values 0.991 | locus YER002W, strain NOP16, hits give low values 0.986 | locus YER015W, strain faa2, hits give low values 1 | locus YER016W, strain bim1, hits give low values 1.02 | locus YER110C, hits give low values 0.969 | locus YER111C, strain swi4, hits give low values 1.01 | locus YER155C, strain BEM2 (second series), hits give low values 0.984 | locus YER155C, strain BEM2, hits give low values 1.02 | locus YER167W, strain BCK2, hits give low values 0.995 | locus YFR010W, strain ubp6, hits give low values 0.984 | locus YGL078C, strain dbp3, hits give low values 0.988 | locus YGL086W, strain mad1, hits give low values 0.994 | locus YGL167C, strain pmr1, hits give low values 1.01 | locus YGL173C, strain kem1, hits give low values 0.976 | locus YGL227W, strain vid30, hits give low values 0.998 | locus YGL240W, strain doc1, hits give low values 0.974 | locus YGL248W, strain PDE1, hits give low values 0.978 | locus YGL253W, strain hxk2, hits give low values 1.02 | locus YGR078C, strain PAC10, hits give low values 0.991 | locus YGR135W, strain pre9, hits give low values 0.983 | locus YGR229C, strain SMI1, hits give low values 1 | locus YGR252W, strain gcn5, hits give low values 0.945 | locus YHR013C, strain ard1, hits give low values 1.03 | locus YHR027C, strain rpn1, hits give low values 0.996 | locus YHR030C, strain SLT2, hits give low values 0.986 and 0.989 | locus YHR079C, strain IRE1 (second series), hits give low values 0.994 | locus YHR079C, strain IRE1, hits give low values 1.05 | locus YHR094C, strain hxt1, hits give low values 0.996 | locus YHR129C, strain ARP1, hits give low values 0.993 | locus YHR142W, strain chs7, hits give low values 1.03 | locus YHR200W, strain rpn10, hits give low values 0.989 | locus YIL066C, strain RNR3, hits give low values 0.982 | locus YIL073C, strain SPO22, hits give low values 0.935 | locus YIL125W, strain kgd1, hits give low values 0.995 | locus YIR030C, strain dcg1, hits give low values 0.98 | locus YJL092W, strain hpr5, hits give low values 1.01 | locus YJL095W, strain BCK1 (second series), hits give low values 1.01 | locus YJL095W, strain BCK1, hits give low values 1.02 and 1 | locus YJL115W, strain asf1, hits give low values 1.02 | locus YJL129C, strain trk1, hits give low values 1.04 | locus YJL134W, strain LCB3, hits give low values 0.985 | locus YJL154C, strain vps35, hits give low values 0.996 | locus YJL164C, strain tpk1, hits give low values 0.998 | locus YJL166W, strain qcr8, hits give low values 0.998 | locus YJL168C, strain set2, hits give low values 1 | locus YJL187C, strain SWE1 (second series), hits give low values 0.973 | locus YJR043C, strain POL32, hits give low values 1 | locus YJR066W, strain TOR1, hits give low values 0.968 | locus YJR075W, strain HOC1, hits give low values 0.99 and 1.01 | locus YKL009W, strain mrt4, hits give low values 0.999
